Screens deposited in PubChem by Sanford-Burnham Center for Chemical Genomics.
This is a sample that favours compounds with a hit; in the whole collection about 28% have one here.
CYP2C9 inh: inhibitors of human CYP2C9; 96,000 tested, 20% active; inhibition, % at 5 µM; AID 777; CYP2C9 Supersomes, luciferin-H conversion, luminescence;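 active = blocking of liver enzyme CYP2C9 beyond about 50% at 5 µM, limit read from the data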
CYP2C19 activ: activators of human cytochrome P450 2C19. P33261. 96,000 tested, under 10 active. recombinant CYP2C19, luciferin-H EGE luminescence; active compounds read high; 0 = fully inhibited enzyme, 1 = untreated enzyme. activation factor at 5 µM. AID 1025;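 active = activation factor of at least 2 at 5 µM in the primary screen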;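 also: 0 = wells with 2.5 mM tranylcypromine and 1 = vehicle-only wells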
CD11b adhes inh: CD11b/CD18-fibrinogen binding inhibition | P05107+P11215 | K562 CD11b/CD18 adhesion to fibrinogen, ATPlite luminescence; Mn2+ added to activate the integrin | inhibition, % at 10 µM | 93,000 tested, 0.54% active | AID 1497;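 active = primary inhibition of 50% or more at 10 µM, then 40% or more on retest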
Target sequence (P05107 whole entry, looked up, other chains not shown): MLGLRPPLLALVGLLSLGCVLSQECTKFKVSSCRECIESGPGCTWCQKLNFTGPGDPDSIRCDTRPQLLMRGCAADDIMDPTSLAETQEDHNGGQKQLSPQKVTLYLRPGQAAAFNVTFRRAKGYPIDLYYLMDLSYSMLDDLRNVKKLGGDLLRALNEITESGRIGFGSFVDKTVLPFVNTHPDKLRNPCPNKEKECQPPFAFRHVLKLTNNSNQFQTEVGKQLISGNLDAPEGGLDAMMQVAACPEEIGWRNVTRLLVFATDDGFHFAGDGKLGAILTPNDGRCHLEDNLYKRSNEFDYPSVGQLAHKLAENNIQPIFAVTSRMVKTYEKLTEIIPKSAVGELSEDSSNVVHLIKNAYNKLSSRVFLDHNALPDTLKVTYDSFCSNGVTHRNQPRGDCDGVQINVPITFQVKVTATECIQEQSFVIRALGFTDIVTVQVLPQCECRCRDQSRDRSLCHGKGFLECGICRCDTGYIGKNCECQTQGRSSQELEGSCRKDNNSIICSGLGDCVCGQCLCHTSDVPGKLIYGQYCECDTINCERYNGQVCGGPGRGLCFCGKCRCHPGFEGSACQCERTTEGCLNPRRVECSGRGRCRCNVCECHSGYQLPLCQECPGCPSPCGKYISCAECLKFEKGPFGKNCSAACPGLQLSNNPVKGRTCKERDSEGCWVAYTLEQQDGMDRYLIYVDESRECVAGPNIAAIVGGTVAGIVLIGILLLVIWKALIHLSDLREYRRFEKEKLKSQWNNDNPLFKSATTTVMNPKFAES
Mac1 fbg enh: increases human CD11b/CD18 adhesion to fibrinogen; P05107+P11215; K562 CD11b/CD18 adhesion to fibrinogen, ATPlite luminescence; activation, % at 10 µM; 93,000 tested, 0.07% active;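 active = 10 µM primary screen giving 50% or more activity, confirmed by 40% or more on retest at that dose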
CYP2C9 activ: activators of human CYP2C9. activation factor at 5 µM. 96,000 tested, 1.4% active. P11712. recombinant CYP2C9, luciferin-H conversion, luminescence; active compounds read high; factor 1 = untreated enzyme, 0 = blocked;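 active = activation factor of 2 or more for CYP2C9 at a 5 µM dose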;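 also: 0 = sulfaphenazole-blocked wells and 1 = vehicle-only wells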
CYP2C19 inh: inhibitors of human CYP2C19 | CYP2C19 Supersomes, luciferin-H EGE luminescence, 30 min | AID 778 | P33261 | 96,000 tested, 21% active | inhibition, % at 5 µM;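 active = CYP2C19 inhibition above a set limit at 5 µM in the primary screen, cut at about 50% in these data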;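 also: plate controls were negative control wells for no effect and 2.5 mM tranylcypromine positive control for full effect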
* hit, by the source's call; nt = no result shown.

SMILES	CYP2C9 inh	CYP2C19 activ	CD11b adhes inh	Mac1 fbg enh	CYP2C9 activ	CYP2C19 inh
CCOC(=O)/C(C#N)=C/c1cn(CCOc2ccc(OC)cc2)c2ccccc12	nt	nt	18.2	1.5	nt	nt
CC12CC(NC(=O)N1c1ccc(C(=O)N3CCN(c4ccccn4)CC3)cc1)c1ccccc1O2 (configuration not stated)	6.3	0.9	-7.0	-1.0	0.9	7.6
CCCC(=O)NCc1nc2ccccc2n1C	-21.3	1.1	4.5	-1.6	1.2	-14.4
COc1ccc(N2CCN(C(=O)CSc3nnc(-c4cccnc4)n3-c3ccccc3)CC2)cc1	7.5	0.8	-14.7	-5.1	0.9	19.2
COCCn1c(C)cc(C(=O)CSc2ccc3ccccc3n2)c1C	-63.3	0.3	15.6	1.5	1.6	67.8*
O=C(Cn1nnc(-c2ccccc2F)n1)Nc1ccc(S(=O)(=O)NC2CCCC2)cc1	42.4	0.5	-1.9	3.3	0.6	45.4
CC(NC(=O)c1ccc(S(=O)(=O)N(C)C)cc1)c1ccccc1 (configuration not stated)	54.1*	0.5	-47.7	3.4	0.5	45.7
Cc1cnc(C(=O)OCC(=O)Nc2ccc(C)c(S(=O)(=O)N3CCCCC3)c2)cn1	nt	nt	6.5	1.5	nt	nt
CC(C)C(=O)NC(c1ccco1)c1c(O)ccc2ccccc12 (configuration not stated)	65.5*	0.7	12.2	-0.9	0.3	26.0
CCCCn1c(-c2ccccc2)nc2c(=O)n(C)c(=O)[nH]c21	66.7*	1	8.0	7.5	0.3	-0.6
CCOC(=O)Cc1csc(NC(=O)CSc2nnc(-n3nc(C)cc3C)c3ccccc23)n1	92.0*	0.2	7.2	-6.1	0.1	79.2*
CN(C(=O)COC(=O)c1ccc2c(c1)OCO2)C1CCS(=O)(=O)C1 (configuration not stated)	-21.4	1.1	2.7	-1.3	1.2	-10.2
Cc1c(Cl)cccc1N1C(=O)C2ON(c3ccccc3)C(c3cccnc3)C2C1=O (configuration not stated)	42.0	0.4	-8.1	0.1	0.6	56.4*
CCOC(=O)N1CCN(C(=O)c2cc3sccc3n2C)CC1	-17.0	0.1	-12.8	-1.2	1.2	86.5*
Cc1nc(-c2coc3cc(O)c(C)cc3c2=O)cs1	3.6	0.3	23.2	-6.0	1	68.0*
CCCCCCn1c(=O)c(-c2ccccc2)c(O)c2ccccc21	75.9*	0.6	7.2	-1.5	0.2	35.2
N#CCCn1c(C2CCCCC2)nc2ccccc21	-16.9	1.2	5.3	-2.3	1.2	-18.0
CCCCNC(=O)c1ccc(S(=O)(=O)c2ccc(Cl)cc2)c(NC(C)=O)c1	37.6	0.5	-1.2	-0.1	0.6	48.9
COc1ccc(S(=O)(=O)NCc2csc(C)n2)cc1	-7.4	0.5	1.5	-3.6	1.1	45.6
CCc1ccccc1S(=O)(=O)Cc1ccc(C(=O)N2CCN(c3ccccn3)CC2)o1	4.9	0.6	6.1	4.3	1	38.7
CSCCC(NC(=O)c1ccccc1)c1nc(-c2ccccc2)no1 (configuration not stated)	12.5	1	-1.7	-4.5	0.9	-2.6
CCOCCCN(C(=O)c1ccco1)C(C(=O)NC1CCCC1)c1cccc(OC)c1OC (configuration not stated)	36.7	0.7	-8.2	-4.8	0.6	28.5
O=S(=O)(Nc1ccc(S(=O)(=O)N2CCCCC2)cc1)c1ccc(Br)s1	95.5*	0.8	90.6*	-11.2	0	17.6
Clc1ccccc1-c1nn2c(Cn3cnc4ccccc43)nnc2s1	25.1	0.4	6.1	-1.3	0.7	57.6*
O=[N+]([O-])c1cccc(Cl)c1NCCNS(=O)(=O)c1ccccc1	-104.7	0.4	-1.3	1.5	2*	60.3*
SMILES	CYP2C9 inh	CYP2C19 activ	CD11b adhes inh	Mac1 fbg enh	CYP2C9 activ	CYP2C19 inh
O=C1OCCC1N1C(=O)c2ccccc2S1(=O)=O (configuration not stated)	-2.4	1.1	-7.5	-3.3	1	-8.2
COc1ccccc1C(=O)N(Cc1nc(-c2ccc(Cl)cc2)no1)C(C)C	31.8	0.4	3.2	6.0	0.7	64.3*
Cc1ccc2c(c1)cc(CN(Cc1cccs1)C(=O)c1ccco1)c1nnnn12	18.5	0.9	3.8	-3.7	0.8	5.3
CC1C/C(=N\NC(=S)NC(C)C)CC(C)(C)C1 (configuration not stated)	51.2*	0.1	-1.2	-1.9	0.5	88.1*
C=CCn1c(SCC(=O)NC)nc2sc3c(c2c1=O)CCC3	58.8*	0.6	-4.5	-2.9	0.4	38.8
Cc1cc(SCC(=O)NC(=O)NCc2ccco2)nc2ccccc12	-37.8	1.1	7.9	-3.4	1.4	-5.4
O=C1CCc2cc(S(=O)(=O)N3CCC(C(=O)NCc4ccccn4)CC3)ccc2N1	13.8	1	-1.8	0.6	0.9	-2.1
CCOC(=O)C1=C(C)Nc2ccccc2N=C1NC(=O)c1cccc(S(=O)(=O)N(C)C)c1	93.4*	0.7	7.3	-5.2	0.1	26.6
COc1ccc(Cn2cnc3c([N+](=O)[O-])c(C)c(C)cc32)cc1	59.1*	0.5	nt	nt	0.4	53.2*
C=CCn1c(SCC(=O)N2CCN(c3ccc(F)cc3)CC2)nnc1-c1cccs1	30.1	0.3	10.4	1.8	0.7	65.0*
Clc1ccc2c(c1)c1ccccc1n2CN1CCOCC1	49.2	0.3	18.9	-2.8	0.5	72.5*
Cc1nc2nc3c(cn2n1)C(=O)CCC3	33.2	0.9	8.6	-0.3	0.7	10.7
Cc1ccc(CSc2nnc(CS(=O)Cc3ccc(Cl)cc3Cl)n2C)cc1 (configuration not stated)	54.4*	1.1	27.3	-4.7	0.5	-10.5
COc1ccc([N+](=O)[O-])cc1COc1cc(C)cc2oc(=O)cc(-c3ccccc3)c12	91.7*	0.3	12.4	-0.9	0.1	74.7*
N#CC1=C(N)N(c2ccccc2)C(c2cccc([N+](=O)[O-])c2)C1(C#N)C#N (configuration not stated)	53.4*	0.6	10.3	-3.6	0.5	37.9
CC1c2nc3ccccc3n2C(CC(=O)NCc2ccccn2)C(=O)N1Cc1ccccc1 (configuration not stated)	7.1	0.2	1.2	-2.7	0.9	80.4*
CC(C)OC(=O)CSc1nnc(SCc2cccc3ccccc23)s1	18.5	0.3	10.6	4.8	0.8	70.7*
O=C(NCc1ccco1)c1nn(-c2ccccc2)c(=O)c2ccccc12	42.1	0.9	-15.6	-1.3	0.6	6.8
COc1ccc(OCCOC(=O)c2cccc(-n3cnnn3)c2)cc1	58.1*	0.3	-37.9	-2.4	0.4	66.2*
Cc1cc(C)nc(SCc2ccc(C(=O)N/N=C3\CC(C)CC(C)(C)C3)cc2)n1 (configuration not stated)	nt	nt	10.8	4.0	nt	nt
CCN1CCN(c2nc3c(c(=O)[nH]c(=O)n3C)n2CCCSc2ncccn2)CC1	-13.4	1.2	3.2	8.6	1.1	-16.2
O=C1c2ccccc2CCC12N=NCC2c1ccc(Br)cc1 (configuration not stated)	48.9	0	-31.4	-2.5	0.5	98.7*
O=C(OCc1ccco1)c1ccc(S(=O)(=O)N2CCCCC2)cc1	-24.2	1.2	-2.5	9.3	1.2	-19.3
CC(=O)Cc1nsc(NC(=O)c2ccc(-c3ccccc3Cl)o2)n1	29.0	0.8	14.6	-2.0	0.7	23.6
O=S(=O)(Nc1ccccc1N1CCCCC1)c1ccc(Cl)s1	11.9	0.4	-12.1	-0.5	0.9	56.6*
